# Test results reported in PubChem BioAssay (EPA / NIEHS).
# Records with an inconclusive call do not appear. Activity calls are given as the source filed them. The calls were made as follows, unless noted: active = hit-call score of the fitted dose curve at least 0.9, where 1 is the maximum; inconclusive = response in the unintended direction; inactive = score below 0.9.
# Assays:
# [1] = target: Oxysterols receptor LXR-alpha (Homo sapiens) (UniProt Q13133); assay: ATG_LXRa_TRANS: Attagene TRANS-FACTORIAL HepG2 Assay for human Liver X Receptor alpha (LXRa) (AID 2282980); details: HepG2 Attagene TRANS reporter, LXRa transactivation
# Method in brief: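 Chemical-induced reporter mRNA measured by RT-PCR with fluorescent labelling and capillary electrophoresis after 24 h dosing of transiently transfected HepG2 cells expressing exogenous NR-Gal4 chimeras; increases scored against DMSO baseline.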
# [2] = target: Oxysterols receptor LXR-beta (Homo sapiens) (UniProt P55055); assay: ATG_LXRb_TRANS: Attagene TRANS-FACTORIAL HepG2 Assay for human Liver X Receptor beta (LXRb) (AID 2282981); details: HepG2 Attagene TRANS GAL4-LXRb reporter, mRNA
# Method in brief: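 Measures induction of a Gal4-driven reporter transcript in HepG2 cells expressing an exogenous LXRb-Gal4 fusion. Cells are exposed to compound for 24 h before RNA isolation and RT-PCR with capillary electrophoresis detection.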
# [3] = ATG_M_06_TRANS: Attagene TRANS-FACTORIAL HepG2 Assay for M06 Transcription Factor (Internal Marker) (AID 2282983); details: HepG2 Attagene TRANS M06 internal marker reporter
# Method in brief: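 Background-control reporter readout: after 24 h chemical exposure of transiently transfected HepG2 (GAL4-UAS reporter units), mRNA quantified by RT-PCR with fluorescent labeling and capillary electrophoresis. Gain-of-signal fitting against DMSO baseline.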
# [4] = ATG_M_32_TRANS: Attagene TRANS-FACTORIAL HepG2 Assay for M32 Transcription Factor (Internal Marker) (AID 2282984); details: HepG2 Attagene TRANS M32 internal marker reporter;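 also: transcript level of a background control reporter unit measured by RT-PCR and capillary electrophoresis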
# Method in brief: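 After 24 h dosing of transfected HepG2 cells, total RNA was reverse-transcribed, reporter sequences PCR-amplified, 6-FAM labelled by primer extension and HpaI-digested before capillary electrophoresis. Signal increase over DMSO was fitted.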
# [5] = target: Nuclear respiratory factor 1 (Homo sapiens) (UniProt Q16656); assay: ATG_NRF1_CIS: Attagene CIS-FACTORIAL HepG2 Assay for human Nuclear Respiratory Factor 1 (NRF1) Orphan Gene (AID 2282987; active = hit-call score of the fitted dose curve at least 0.9, where 1 is the maximum; inactive = score below 0.9); details: HepG2 NRF1 cis-element reporter, Attagene multiplex; actives raise or lower the signal
# Method in brief: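 Transcriptional reporter readout, one component of a 52-endpoint multiplexed HepG2 panel. Exposure 24 h; mRNA detected via RT-PCR and fluorescent capillary electrophoresis; fitting in both directions against DMSO.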
# [6] = target: Bile acid receptor (Homo sapiens) (UniProt Q96RI1); assay: ATG_FXR_TRANS: Attagene TRANS-FACTORIAL HepG2 Assay for Farnesoid X Receptor (FXR) (AID 2282979); details: HepG2 Attagene TRANS FXR-GAL4 reporter transcription;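 also: hits raise reporter mRNA above DMSO so AC50 marks FXR activation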
# Method in brief: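 Reporter transcripts from transfected HepG2 cells were measured 24 h after dosing, using RT-PCR with capillary electrophoresis of 6-FAM-labelled fragments. The read-out reflects activity of exogenous FXR-Gal4 chimera on GAL4-UAS units, with induction relative to DMSO.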
# [7] = target: Transcriptional activator Myb (Homo sapiens) (UniProt P10242); assay: ATG_Myb_CIS: Attagene CIS-FACTORIAL HepG2 Assay for human Myeloblastosis (Myb) Proto-Oncogene Transcription Factor (AID 2282986; active = hit-call score of the fitted dose curve at least 0.9, where 1 is the maximum; inactive = score below 0.9); details: HepG2 Attagene CIS-FACTORIAL Myb reporter transcription; actives raise or lower the signal
# Method in brief: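 Fluorescence signals from capillary electrophoresis of RT-PCR-amplified reporter cDNA give the read-out. Cells: HepG2 transfected with multiple cis-regulated reporter units. Exposure lasts 24 hours; DMSO defines baseline for gain or loss of signal.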
# [8] = target: Nuclear receptor subfamily 4 group A member 2 (Homo sapiens) (UniProt P43354); assay: ATG_NURR1_TRANS: Attagene TRANS-FACTORIAL HepG2 Assay for human Nuclear Receptor Related Protein 1 (NURR1) (AID 2282985); details: HepG2 Attagene TRANS reporter, mRNA readout
# Method in brief: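 Chimeric NR-Gal4 fusion activity measured in HepG2 after 24 h treatment. Reporter transcripts detected by RT-PCR and capillary electrophoresis fluorescence; positive-direction curve fitting against DMSO.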
# [9] = target: Hepatocyte nuclear factor 4-alpha (Homo sapiens) (UniProt P41235); assay: ATG_HNF4a_TRANS: Attagene TRANS-FACTORIAL HepG2 Assay for human Hepatocyte Nuclear Factor 4 alpha (HNF4a) (AID 2282982); details: HepG2 HNF4a transactivation reporter, mRNA readout
# Method in brief: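 In this trans-factorial format, a chimeric HNF4a-GAL4 fusion drives a GAL4-UAS reporter in transfected HepG2 liver cells. After 24 h treatment, reporter mRNA induction is measured by RT-PCR with capillary electrophoresis, relative to DMSO.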
# Chain of Bile acid receptor (Homo sapiens) (Q96RI1 whole entry, looked up, the tested form may be a part): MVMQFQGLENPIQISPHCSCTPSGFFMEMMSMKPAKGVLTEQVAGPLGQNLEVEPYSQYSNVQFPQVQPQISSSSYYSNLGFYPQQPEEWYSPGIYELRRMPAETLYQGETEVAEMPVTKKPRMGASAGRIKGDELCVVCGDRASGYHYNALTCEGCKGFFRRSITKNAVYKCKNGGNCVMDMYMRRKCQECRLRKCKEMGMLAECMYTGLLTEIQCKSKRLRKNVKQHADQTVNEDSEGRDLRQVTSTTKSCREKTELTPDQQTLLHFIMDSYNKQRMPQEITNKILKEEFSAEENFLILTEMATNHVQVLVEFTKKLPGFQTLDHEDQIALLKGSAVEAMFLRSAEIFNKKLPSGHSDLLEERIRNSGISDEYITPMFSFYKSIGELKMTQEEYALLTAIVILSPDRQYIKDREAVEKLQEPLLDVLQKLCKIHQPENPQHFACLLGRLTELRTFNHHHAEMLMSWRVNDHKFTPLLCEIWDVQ
# Chain of Transcriptional activator Myb (Homo sapiens) (P10242 whole entry, looked up): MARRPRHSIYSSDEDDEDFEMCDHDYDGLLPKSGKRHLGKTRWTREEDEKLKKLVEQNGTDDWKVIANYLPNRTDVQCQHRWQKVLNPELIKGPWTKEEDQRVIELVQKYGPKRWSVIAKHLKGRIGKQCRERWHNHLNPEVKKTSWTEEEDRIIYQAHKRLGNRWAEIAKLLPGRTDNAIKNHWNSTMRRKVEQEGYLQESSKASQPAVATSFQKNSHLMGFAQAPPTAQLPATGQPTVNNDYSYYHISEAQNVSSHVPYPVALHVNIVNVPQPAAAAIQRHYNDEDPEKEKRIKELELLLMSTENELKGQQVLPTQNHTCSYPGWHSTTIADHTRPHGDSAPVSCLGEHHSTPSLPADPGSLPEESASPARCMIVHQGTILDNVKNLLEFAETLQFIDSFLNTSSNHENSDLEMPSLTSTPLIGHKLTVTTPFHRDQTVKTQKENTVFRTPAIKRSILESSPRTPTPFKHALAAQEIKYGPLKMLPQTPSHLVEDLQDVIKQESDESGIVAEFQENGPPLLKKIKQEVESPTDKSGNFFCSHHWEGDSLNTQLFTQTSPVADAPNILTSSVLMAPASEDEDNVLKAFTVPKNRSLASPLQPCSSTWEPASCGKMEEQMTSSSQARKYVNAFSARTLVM
# Chain of Hepatocyte nuclear factor 4-alpha (Homo sapiens) (P41235 whole entry, looked up, the tested form may be a part): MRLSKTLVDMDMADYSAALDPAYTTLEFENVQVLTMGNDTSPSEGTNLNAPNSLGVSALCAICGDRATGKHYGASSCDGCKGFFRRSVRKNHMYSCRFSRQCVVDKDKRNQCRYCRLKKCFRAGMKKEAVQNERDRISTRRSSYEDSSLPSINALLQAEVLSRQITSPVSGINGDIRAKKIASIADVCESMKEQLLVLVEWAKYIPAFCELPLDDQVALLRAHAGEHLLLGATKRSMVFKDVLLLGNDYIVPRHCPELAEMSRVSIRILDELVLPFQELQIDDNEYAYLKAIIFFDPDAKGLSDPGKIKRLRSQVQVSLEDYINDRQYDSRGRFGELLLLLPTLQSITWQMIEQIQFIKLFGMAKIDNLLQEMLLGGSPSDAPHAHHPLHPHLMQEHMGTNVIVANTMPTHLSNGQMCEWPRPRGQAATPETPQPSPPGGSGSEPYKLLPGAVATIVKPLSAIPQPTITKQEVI
# Chain of Nuclear receptor subfamily 4 group A member 2 (Homo sapiens) (P43354 whole entry, looked up, the tested form may be a part): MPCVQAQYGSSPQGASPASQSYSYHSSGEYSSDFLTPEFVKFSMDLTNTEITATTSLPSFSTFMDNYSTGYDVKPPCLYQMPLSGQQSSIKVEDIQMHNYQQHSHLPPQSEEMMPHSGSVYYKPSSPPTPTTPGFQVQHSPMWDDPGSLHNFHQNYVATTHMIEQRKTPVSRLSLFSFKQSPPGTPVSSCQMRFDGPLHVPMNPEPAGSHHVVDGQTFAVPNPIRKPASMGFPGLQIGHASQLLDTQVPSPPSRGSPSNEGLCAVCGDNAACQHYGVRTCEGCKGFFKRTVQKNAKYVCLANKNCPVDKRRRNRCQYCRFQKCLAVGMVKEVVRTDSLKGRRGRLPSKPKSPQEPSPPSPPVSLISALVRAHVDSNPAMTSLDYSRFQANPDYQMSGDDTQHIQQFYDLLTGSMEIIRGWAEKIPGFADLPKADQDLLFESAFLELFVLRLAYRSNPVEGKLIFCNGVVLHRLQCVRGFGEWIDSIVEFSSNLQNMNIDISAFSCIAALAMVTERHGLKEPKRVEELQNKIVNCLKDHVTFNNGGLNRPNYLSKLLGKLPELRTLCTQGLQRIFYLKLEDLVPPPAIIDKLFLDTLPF
# Chain of Oxysterols receptor LXR-beta (Homo sapiens) (P55055 whole entry, looked up, the tested form may be a part): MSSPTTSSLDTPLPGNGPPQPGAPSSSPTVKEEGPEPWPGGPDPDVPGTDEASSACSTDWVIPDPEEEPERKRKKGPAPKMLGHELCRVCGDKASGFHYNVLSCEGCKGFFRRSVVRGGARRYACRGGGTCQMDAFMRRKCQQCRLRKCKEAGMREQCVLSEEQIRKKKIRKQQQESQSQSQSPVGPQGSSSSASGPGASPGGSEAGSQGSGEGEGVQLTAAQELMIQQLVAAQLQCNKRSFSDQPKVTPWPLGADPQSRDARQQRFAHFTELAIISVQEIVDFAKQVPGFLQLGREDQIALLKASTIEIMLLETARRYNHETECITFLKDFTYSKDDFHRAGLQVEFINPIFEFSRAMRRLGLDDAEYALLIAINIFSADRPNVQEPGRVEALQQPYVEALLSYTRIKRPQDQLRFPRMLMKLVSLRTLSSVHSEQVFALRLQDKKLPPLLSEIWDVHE
# Chain of Nuclear respiratory factor 1 (Homo sapiens) (Q16656 whole entry, looked up): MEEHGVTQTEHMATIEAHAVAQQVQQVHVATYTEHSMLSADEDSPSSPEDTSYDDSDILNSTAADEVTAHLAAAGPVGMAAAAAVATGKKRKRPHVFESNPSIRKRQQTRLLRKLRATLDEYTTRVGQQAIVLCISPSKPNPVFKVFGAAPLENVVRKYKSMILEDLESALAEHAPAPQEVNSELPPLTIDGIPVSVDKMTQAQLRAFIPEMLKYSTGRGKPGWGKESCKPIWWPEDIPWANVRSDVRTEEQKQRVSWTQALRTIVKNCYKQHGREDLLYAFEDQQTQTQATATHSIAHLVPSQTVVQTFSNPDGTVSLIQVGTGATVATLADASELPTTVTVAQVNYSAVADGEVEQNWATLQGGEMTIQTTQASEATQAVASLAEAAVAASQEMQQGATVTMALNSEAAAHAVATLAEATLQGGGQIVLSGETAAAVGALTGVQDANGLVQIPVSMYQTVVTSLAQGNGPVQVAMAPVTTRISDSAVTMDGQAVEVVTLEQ
# Chain of Oxysterols receptor LXR-alpha (Homo sapiens) (Q13133 whole entry, looked up, the tested form may be a part): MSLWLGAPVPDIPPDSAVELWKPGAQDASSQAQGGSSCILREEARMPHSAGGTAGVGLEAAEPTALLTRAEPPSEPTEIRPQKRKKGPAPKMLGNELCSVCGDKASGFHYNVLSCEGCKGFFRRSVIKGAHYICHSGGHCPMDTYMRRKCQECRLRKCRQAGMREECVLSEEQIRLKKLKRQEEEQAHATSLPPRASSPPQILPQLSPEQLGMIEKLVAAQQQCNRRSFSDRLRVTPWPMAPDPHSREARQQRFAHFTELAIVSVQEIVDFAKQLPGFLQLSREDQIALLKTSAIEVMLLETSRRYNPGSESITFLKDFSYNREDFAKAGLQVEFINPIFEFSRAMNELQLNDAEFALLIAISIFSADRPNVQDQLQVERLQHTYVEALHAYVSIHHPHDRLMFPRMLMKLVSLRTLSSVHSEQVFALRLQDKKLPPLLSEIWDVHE
smiles,measurement,setting,value
C[C@]12CCC(=O)C[C@@H]1CC[C@@H]1[C@@H]2CC[C@]2(C)[C@@H](O)CC[C@@H]12,outcome,[1],inactive
same,outcome,[2],inactive
same,outcome,[3],inactive
same,outcome,[4],inactive
same,outcome,[5],inactive
O=C(Cc1ccccc1)c1ccccc1,outcome,[6],inactive
same,outcome,[3],inactive
same,outcome,[4],inactive
same,outcome,[7],inactive
same,outcome,[5],inactive
C=CC(=O)OCCCCCC(C)C,outcome,[6],inactive
same,outcome,[8],inactive
same,outcome,[7],inactive
ClC(Cl)=C(Cl)C(Cl)=C(Cl)Cl,outcome,[1],inactive
same,outcome,[2],inactive
same,outcome,[9],inactive
same,outcome,[3],inactive
same,outcome,[4],inactive
same,outcome,[8],inactive
same,outcome,[7],inactive
same,outcome,[5],inactive
Cc1ccc(N)cc1Cl,outcome,[1],inactive
same,outcome,[2],inactive
same,outcome,[3],inactive
same,outcome,[7],inactive
N#Cc1ccccn1,outcome,[1],inactive
same,outcome,[2],inactive
same,outcome,[9],inactive
same,outcome,[3],inactive
same,outcome,[4],inactive
same,outcome,[7],inactive
same,outcome,[5],inactive
CCc1ccccc1N,outcome,[1],inactive
same,outcome,[2],inactive
same,outcome,[4],inactive
O=[N+]([O-])c1ccc2c3c(cccc13)CC2,outcome,[6],inactive
same,outcome,[4],inactive
same,outcome,[7],inactive
CCOP(=S)(OCC)Oc1nc(Cl)c(Cl)cc1Cl,outcome,[6],inactive
same,outcome,[3],inactive
same,outcome,[4],inactive
same,outcome,[8],inactive
same,outcome,[5],inactive
CCOC(=O)CP(=O)(OCC)OCC,outcome,[1],inactive
same,outcome,[9],inactive
same,outcome,[4],inactive
same,outcome,[8],inactive
same,outcome,[7],inactive
CCCCCCCCc1ccc(O)cc1,outcome,[2],inactive
same,outcome,[3],inactive
same,outcome,[4],inactive
same,outcome,[8],inactive
same,outcome,[7],inactive
same,outcome,[5],inactive
C[C@H]1O[C@@H](O[C@H]2[C@@H](O)C[C@H](O[C@H]3[C@@H](O)C[C@H](O[C@H]4CC[C@@]5(C)[C@H](CC[C@@H]6[C@@H]5CC[C@]5(C)[C@@H](C7=CC(=O)OC7)CC[C@]65O)C4)O[C@@H]3C)O[C@@H]2C)C[C@H](O)[C@@H]1O,outcome,[2],inactive
same,outcome,[9],inactive
same,outcome,[3],inactive
same,AC50,[7],56.4 nM (active)
